Source: PubChem
In the library only some 21% were active in any assay of this set; here they are far more common.
Pf growth 96h: inhibits malaria parasite growth, 96 h | P. falciparum luciferase reporter growth, 96 h | Potency, µM (titrated, usually from 28.7 µM), for inactives: at the top dose activity change, negative = inhibition, hits mostly inhibitors | 320,000 tested, 6.9% active; also: potency is read from the fitted curve at half-maximal effect; % is scaled to controls: 0 for no effect and ±100 for the full control effect
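Readout is luminescence from an integrated firefly luciferase in P. falciparum. Red cells, 2% hematocrit and 0.05% parasitemia final, were cultured with compound through two parasite generations (96 hours) at 37 C, 5% CO2.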
Pf growth 48h: inhibits P. falciparum growth in the first generation, 48 h; 310,000 tested, 5.9% active; Potency, µM (doses to about 28.7 µM), for the others: top-dose activity change, negative = inhibition, most hits filed as inhibitors; P. falciparum luciferase growth in erythrocytes, 48 h; AID 504832; also: potency is read from the fitted curve at half-maximal effect; % is scaled to controls: 0 for no effect and ±100 for the full control effect
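Growth was read as firefly luciferase luminescence after a 48 h, 37 C, 5% CO2 exposure of compounds to reporter-bearing P. falciparum cultures (0.1% parasitemia, 2% hematocrit final) in Albumax-supplemented RPMI 1640.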
Cycloheximide cs: affects cycloheximide protein synthesis inhibition readout, counter-screen; cell reporter, cycloheximide protein synthesis inhibition counterscreen; 300,000 tested, 12% active; max response, %; AID 2314; in the data active = max response mostly above about 13%, no sharp cut-off; inactive = mostly below about 14%; also: read at 38.3 µM for the half of the compounds with a filed dose; 0% is about no effect
Shiga toxin inh: inhibitors of Shiga toxin in Vero cells; inhibition, % at 38.7 µM; AID 2315; 290,000 tested, 9.2% active; Vero cells, Shiga toxin protein synthesis inhibition reporter; in the data active = inhibition mostly above about 28%, no sharp cut-off; inactive = mostly below about 43%; also: 0% is about no effect
Active calls of the source: *; i = inactive; ? = inconclusive; . = not tested or not shown; [ ] = dose if it differs, or a comment. Unless noted, calls follow the shape of the dose curve; as a rule, active = well fitted inhibition curve with a large enough effect; inconclusive = small, poorly fitted or top-dose-only effect, or another doubt; inactive = no such curve, though single readings can be large or run the other way.

SMILES | Pf growth 96h | Pf growth 48h | Cycloheximide cs | Shiga toxin inh
CCOC(=O)C1=CN(c2cccc(F)c2)C=C(C(=O)OCC)C1c1cc(OC)c(O)c([N+](=O)[O-])c1 | ? | 10.4µM* | 0.6 | -9.7
Cc1ccc(NC(=S)NCC(O)c2ccccc2)c(C)c1 (stereo unspecified) | -22.3% | -19.8% | 1.5 | 8.3
COCCn1c(-c2ccc(Br)cc2)nc2oc3cc(OC)ccc3c(=O)c2c1=O | ? | 8.28µM* | -3.5 | -4.4
Nn1cc(-c2ccccc2)nc1SCC(=O)Nc1ccc(S(N)(=O)=O)cc1 | 7.5% | 48.8% | 2.7 | 5.8
CCOC(=O)c1nn(-c2ccc3ccccc3c2)cc1O | 118.9% | 120.2% | 39.0* | 108.4*
C=CCn1cccc(C(=O)Nc2cc(OC)ccc2OC)c1=O | ? | ? | 16.2 | 17.8
CCc1ccc2oc(-c3ccc(OC)cc3)cc(=Nc3c(C)n(C)n(-c4ccccc4)c3=O)c2c1 | ? | -46.9% | 62.6* | 127.5*
Cc1ccc(C(=O)OCC(=O)Nc2ccc3c(c2)OCCO3)cc1C | -1.7% | -28.1% | . | .
O=C(Nc1nnc(CCc2ccccc2)s1)c1ccccc1F | 3.9% | 36.3% | 26.1* | 40.8
CCOC(=O)c1cc(C(=O)OCC)cc(-n2cc(O)c(C(=O)OCC)n2)c1 | ? | 1.6% | -0.8 | -7.8
CN(CC(=O)Nc1ccc(Cl)cc1)c1ccc(S(=O)(=O)N2CCCCC2)cc1[N+](=O)[O-] | 2.94µM* | ? | -3.8 | -13.0
CC(C)CN(C(=O)COC(=O)c1cccn1C)c1c(N)n(Cc2ccccc2)c(=O)[nH]c1=O | 11.5% | -8.4% | 0.8 | -4.0
Cc1cc2ccccc2c(=O)n1CC(=O)NCC(=O)N1CCCC1 | 11.7µM* | 4.4% | -1.3 | 36.1
CCn1c(N2CCN(C(=O)C34CC5CC(CC(C5)C3)C4)CC2)nc2ccccc21 | . | 13.1µM* | -1.5 | -1.6
COn1c(=O)c(-c2cccs2)[n+]([O-])c2ccccc21 | 57.1% | 49.2% | 19.9* | 48.6
CCOC(=O)c1c(C)n(C)c2ccc(O)c(CN3CCC(C)CC3)c12 | 10.4µM* | ? | 1.2 | 17.0
O=C(CCNc1ccc(Cl)cc1)c1cccs1 | ? | 43.2% | 32.3* | 42.2*
O=[N+]([O-])c1ccc(C(O)CNC(=S)Nc2ccccc2)cc1 (stereo unspecified) | ? | ? | 1.6 | -9.3
O=C(COc1cccc2cccnc12)N/N=C1\SCC(=O)N1CCc1ccccc1 | -1.0% | 9.3% | -0.9 | 17.5
CC1=NN(C(=O)c2ccoc2C)C(O)(C(F)(F)F)C1 (stereo unspecified) | 120.4% | ? | 50.1* | 44.1*
O=C(O)c1ccc(-n2cc(C(=O)c3ccccc3O)cn2)cc1 | 85.9% | 91.7% | 28.9* | 30.3
Cn1ncc2c1ncn1nc(COc3ccc4ccccc4c3)nc21 | ? | 28.5% | 39.9* | -14.7
O=S(=O)(Nc1ccc(Cl)cc1)c1ccc2c(c1)CCO2 | 4.2% | -8.9% | 8.7 | 38.7
COc1ccc(-c2cn3cc(C)ccc3n2)cc1Br | -5.7% | 159.5% | 40.2* | 58.7*
COC(=O)C1=C(c2cccc(C#N)c2)C[C@@H]2CC[C@H]1N2C(=O)NCc1ccc(F)cc1 | -8.4% | ? | . | .
SMILES | Pf growth 96h | Pf growth 48h | Cycloheximide cs | Shiga toxin inh
O=C(OC1CCCCC1)c1ccc(NC(=O)c2ccco2)cc1 | 2.94µM* | ? | 36.1* | 60.9*
O=C(c1cnn(-c2cccc(F)c2)c1)c1ccccc1O | 141.6% | 68.6% | 24.3* | 100.1*
Cc1ccc(/C(O)=C2\C(=O)C(=O)N(C)C2c2cccc([N+](=O)[O-])c2)cc1 (stereo unspecified) | -19.7% | 70.6% | -1.9 | -2.9
COc1ccc(-c2csc(-n3ncc(-c4cccs4)c3N)n2)cc1 | ? | 6.7% | 4.2 | 30.7
CCC(=O)Oc1ccc(NC(=O)c2ccco2)cc1 | 22.5% | 25.9% | 7.4 | 32.9
Cn1c(CNc2ccccc2O)nc2ccccc21 | 9.28µM* | . | 23.4* | 75.7*
O=C(NCc1ccc(Cl)cc1)c1nccnc1CO | -9.0% | 19.9% | 11.7 | -12.9
O=C(CCNS(=O)(=O)c1ccccc1F)NC1CCCCCC1 | 18.5% | -9.6% | . | .
c1ccc(CSC2=NCCS2)cc1 | -15.8% | 16.6% | 29.0 | 120.4*
O=c1[nH]c2ccc(NCc3ccc(OCc4ccccc4Cl)cc3)cc2[nH]1 | 19.9% | 11.1% | 23.5* | 23.0
Cc1cc(/C=N/NC(=O)CC#N)c(C)n1-c1ccc([N+](=O)[O-])cc1 | ? | -14.0% | -0.6 | -8.2
COc1ccc(Nc2nc(N3CCCCC3)c3ccccc3n2)cc1 | 4.65µM* | 7.38µM* | 9.9 | 37.0
O=S(=O)(N/N=C1\CC(c2ccccc2)Oc2ccccc21)c1ccccc1 (stereo unspecified) | 43.1% | 25.4% | 18.3 | 35.1
CCc1cc(SC#N)cc(CC)c1NC(=O)CCl | ? | 10.4µM* | -1.5 | -2.4
CCOC(=O)CN(C(=O)CSc1nnc(COc2ccc(OC)cc2)n1CC)c1ccccc1 | 6.57µM* | 8.28µM* | 2.0 | -5.5
COCCn1c(=NC(=O)c2ccc(S(=O)(=O)N3CCCc4ccccc43)cc2)sc2cc(S(C)(=O)=O)ccc21 | 1.04µM* | 3.29µM* | -2.8 | -7.5
N#CCc1nn(-c2ccccc2)c2ncnc(N)c12 | 26.0% | -0.8% | -1.2 | 8.7
O=C(Nc1ccc(S(=O)(=O)N2CCOCC2)cc1)c1cc(-c2ccccc2O)n[nH]1 | ? | 10.4µM* | -0.7 | 13.9
Cc1ccnc(Nc2nc(-c3ccc(O)cc3O)cs2)c1 | -60.1% | 66.3% | 24.8* | 22.2*
COc1ccc(CNC(=O)C2CCC(CNC(=O)[C@@H]3Cc4ccccc4CN3)CC2)cc1 (stereo partly specified) | ? | 3.6% | -0.4 | -2.3
O=S(=O)(Cc1cc(-c2ccc(Cl)cc2)no1)c1ccccc1 | 85.6% | 115.1% | 38.0* | 44.2*
Cc1ccc(NC(=S)N/N=C2\CCCCC2C)cc1 (stereo unspecified) | -19.0% | 17.6% | 43.5* | 95.0*
Cc1cc2[nH]c(=O)c(=O)[nH]c2cc1S(=O)(=O)Nc1cccc(Cl)c1C | -2.2% | 0.7% | -0.6 | -4.8
Cc1ccnc(N(C(=O)c2cccs2)C(=O)c2cccs2)c1 | 10.6% | 167.9% | 41.6* | 71.4*
O=c1c2c([nH]c3ccc(Br)cc13)CCCC2 | 0.0% | 0.329µM* | -3.1 | -3.4
SMILES | Pf growth 96h | Pf growth 48h | Cycloheximide cs | Shiga toxin inh
CC1CCCC(C)N1/N=C/c1ccc([N+](=O)[O-])cc1 (stereo unspecified) | 2.0% | 8.9% | 42.7* | 54.1*
C=CCn1c(C)cc(C(=O)CSc2nnc(Cc3ccccc3)o2)c1C | ? | 7.4% | 30.9* | 52.6
COc1ccc(CCC(=O)NCC2CCCCC2)cc1OC | 39.6% | 16.0% | 10.7 | 18.5
CCCNC(=O)C(Cc1ccc(I)cc1)NC(=O)C1CC1 (stereo unspecified) | -43.7% | -2.6% | . | .
CCOC(=O)c1[nH]n(-c2ccc(Cl)cc2)c(=O)c1C | ? | ? | 0.3 | 1.8
Cc1ccc(NC(=O)COC(=O)c2ccc3c(c2)OCO3)cc1S(=O)(=O)N1CCCCC1 | -0.6% | 18.2% | -2.4 | -5.6
O/N=C/c1ccn(-c2ccc(Br)cc2)c1 | 176.4% | 68.0% | 40.4* | 68.9*
